Assay: FRG1 promoter luciferase signal modulators, primary screen, FRG1 inhibition for FSHD, cell-based, C2C12 myotubes, firefly/Renilla luciferase, luminescence (AID 1084)
Details: higher = more signal, called active from +8 up or from −8 down

z-score, inactive:
Cc1ccc(S(=O)(=O)N2[C@@H](c3ccccc3)C(C(=O)O)=CC[C@H]2c2ccccc2)cc1 -2.89
CC[C@H]1C2=C3C(CC[C@H]4C(OC)OC[C@](C)([C@@H]34)N(C(=O)OC(C)(C)C)C2)C(CO)C1CO (stereo partly specified) -0.342
C=CCN1C(=O)[C@@]2(O[C@@H](CCn3cc([C@H](O)c4ccccc4)nn3)[C@H]([Si](C)(C)c3ccc(OC)cc3)[C@H]2C)c2cc(N3CCOC3=O)ccc21 -2
CO[C@@H]1COC(=O)CC=C[C@@H](C)[C@H](OC)COC(=O)CC=C[C@H]1C 0.211
CCCC[C@H]1OB(O)C[C@H]2C1=C(COC)C[C@H]1C(=O)N(Cc3ccccc3)C(=O)[C@H]12 -0.788
C=CC[C@@]1(C(=O)N2CCOCC2)N=C(c2ccc(OCCCO)cc2)O[C@@H]1c1ccccc1 -1.36
COc1ccc([Si](C)(C)[C@@H]2[C@@H](CCO)O[C@]3(C(=O)N(Cc4ccc(NC(=O)[C@H](C)O)cc4)c4ccccc43)[C@H]2C)cc1 -4.16
COc1ccc([Si](C)(C)[C@H]2[C@H](CC(=O)N(CCO)Cc3ccccc3)O[C@@]3(C(=O)N(C)c4ccccc43)[C@@H]2C)cc1 -1.39
NC(=O)[C@H]1[C@@H]2C(=O)O[C@@H](c3ccccc3)[C@@H](c3ccccc3)N2[C@@H](c2ccc(O)cc2)[C@]12C(=O)Nc1ccc(C#CCCO)cc12 -0.89
CO[C@H]1O[C@H](CO)[C@@H](OC(=O)Nc2ccc3c(c2)OCO3)[C@H](OC(=O)Nc2ccccc2)[C@@H]1OC(=O)Nc1ccccc1 -1.6
CC(C)(C)OC(=O)CC[C@@]1(C(=O)NCc2ccccc2)N=C(c2ccc(OCCCO)cc2)O[C@@H]1c1ccccc1 -2.49
C[C@@H]1CC[C@H]2C(=O)N3CCC[C@H]3C(=O)N2[C@H]1c1ccc(Br)cc1 -0.228
C=CCNC(=O)[C@H]1[C@@H]2C(=O)O[C@@H](c3ccccc3)[C@@H](c3ccccc3)N2[C@@H](c2ccc(O)cc2)[C@]12C(=O)Nc1ccc(C#CCNC(N)=O)cc12 -0.477
O=C(NCc1ccccc1)[C@@]1(Cc2ccccc2)COC(c2ccc(OCCCO)cc2)=N1 -3.27
COc1ccc(C(=O)Nc2ccc(CN3C(=O)[C@]4(O[C@H](CCn5cc(CCO)nn5)[C@@H]([Si](C)(C)c5ccc(OC)cc5)[C@@H]4C)c4ccccc43)cc2)cc1 -3.72
O=C1C2C=CC(C(O)c3ccccc3)N(n3cnnc3)C2C(=O)N1Cc1ccccc1 (stereo unspecified) -1.43
O=C1c2ccccc2[C@](Cc2ccccc2I)(C(=O)NCC(F)(F)F)[C@H](c2ccc(CO)cc2)N1Cc1ccccc1C(F)(F)F -0.307
COCCCNC(=O)[C@@]1(Sc2ccc(C)cc2)CC(=O)N(Cc2cc(C(F)(F)F)cc(C(F)(F)F)c2)[C@@H]1c1ccc(CO)cc1I -0.925
CC1CC/C=C\[C@H]2OC34C=CCN(Cn5nnc6ccccc65)C(=O)[C@H]3N(C(C)CO)C(=O)[C@@H]4C2C(=O)O1 (stereo partly specified) -0.389
COCCOC(=O)N1C(=O)[C@@]2(c3cc(C#CCNC(N)=O)ccc31)[C@H](C(=O)N1CCCCCCC1)[C@H]1C(=O)O[C@H](c3ccccc3)[C@H](c3ccccc3)N1[C@@H]2c1ccccc1OCCO -0.556
CO[C@H]1COC(=O)CC=C[C@H](C)[C@@H](OC)COC(=O)CC=C[C@@H]1C -1.12
C=CCNC(=O)[C@H]1[C@@H]2C(=O)O[C@@H](c3ccccc3)[C@@H](c3ccccc3)N2[C@@H](c2ccccc2OCCO)[C@]12C(=O)N(C(=O)OCCOC)c1ccc(C#CCC(C(=O)OC)C(=O)OC)cc12 -0.678
CCc1cccc(NC(=O)O[C@H]2[C@H](OC(=O)Nc3ccccc3)[C@@H](OC(=O)Nc3ccccc3)[C@@H](OC)O[C@@H]2CO)c1 0.825
O=C1O[C@@H](c2ccccc2)[C@@H](c2ccccc2)N2[C@@H](c3ccccc3OCCO)[C@]3(C(=O)Nc4ccc(C#CC5=CCCCC5)cc43)[C@@H](C(=O)O)[C@H]12 -1.6
O=C1C[C@@](C(=O)NCCN2CCOCC2)(c2ccc([N+](=O)[O-])cc2)[C@@H](c2ccc(CO)cc2)N1C1CCCCC1 0.292
C[C@H]1NC(=O)[C@@H](C)NC(=O)[C@@]23C(=O)N[C@@H](Cc4ccccc4)C2[C@H](C)[C@@]2(C)O[C@H]2C3/C=C/C/C=C\CNC1=O (stereo partly specified) 0.0028
CCC#CCN(Cc1ccccc1Br)[C@H](/C=C/c1ccccc1)[C@@H](O)Cc1ccccc1 -0.227
C=C(COC)/C(=C/C[C@@H](OC(C)=O)c1cccc(OCCO)c1)c1cc(C(=O)OC)ccc1OC -0.637
O=C/C=C/c1ccccc1Cl 1.58
Cc1ccc(S(=O)(=O)c2cc3oc2CC[C@@H](CO)NC(=O)N(C)Cc2cn(nn2)C[C@H](Cc2ccccc2)NC3=O)cc1 -0.618
O=C1O[C@H](c2ccccc2)[C@H](c2ccccc2)N2[C@H]1[C@@H](C(=O)Nc1nc3ccccc3s1)[C@]1(C(=O)Nc3ccc(C#CC4=CCCCC4)cc31)[C@H]2c1ccccc1OCCO 0.59
C=CCC1=C[C@H]2[C@H]([C@@H]3C=C[C@]2(CC=C)C(=O)[C@]32CO2)[C@@]2(CO2)C1=O -1.52
CC(C)N1CC=CC23O[C@@H]4/C=C\CCCOC(=O)C4[C@H]2C(=O)N(CCO)[C@@H]3C1=O (stereo partly specified) -0.469
C=CCC(OC(C)=O)[C@@H]1[C@@H](N(Cc2cc3ccccc3o2)C(=O)Cc2ccc(F)cc2)c2cc(OCCCO)ccc2N1C(=O)c1ccc(-c2ccccc2)cc1 (stereo partly specified) 0.051
C=CCc1cccc([C@H]2N[C@H](C(=O)O)CC[C@@H]2C)c1 -0.204
CCOC(=O)C[C@H]1[C@H](OC(=O)Cc2ccc3c(c2)OCO3)[C@@H](NC(=O)c2ccc3ccccc3c2)c2cc(OCCCO)ccc2N1C(=O)Cc1ccc(OC)cc1 -1.63

Source: PubChem BioAssay
